The subject of this experiment is Trypanosoma brucei. The experiment is described as follows: Trypanosoma brucei 72 hour study. It is filed as functional, organism-based. Further details: scale not given: in the data most compounds retested in dose-response had high values.

Each structure is given as a SMILES string. Among all 66,000 compounds or so, about 960 (1.5%) showed an effect of 50% or more. This is one part of a sample in which strong results are shown more often than they occur.

`Cc1ccc(CN2CCc3nnc(COCCN(C)C)n3CC2)o1.O=C(O)C(F)(F)F.O=C(O)C(F)(F)F`: the “Percent Effect” value (30.3 µM, […]) is given as -5.489%. Same read-out and setting: then `Cc1ccc2c(n1)N(CC1CC1)CCN(Cc1cnn(C)c1)C2`, with -21.1%; and `CN1CCCN(c2nccc(-c3c[nH]c4ccc(Br)cc34)n2)CC1`, with 99.21%; and `CN1CCCN(c2nccc(-c3c[nH]nc3-c3ccncc3)n2)CC1`, with 10.61%. In the case of `Nc1nccc(-c2c[nH]nc2C2CCCCC2)n1`, the “Percent Effect” value (30 µM, 30.03 µM) was determined as 44.22%. On to `CN1CCN(c2nccc(-c3cncnc3C3CCCCC3)n2)CC1`, for which the “Percent Effect” value (30.3 µM, […]) is recorded as -9.341%. Take `Cc1ccnc(N2CCC(C(N)=O)CC2)n1`: the “Percent Effect” value (30.3 µM, […]) is on record as -17.59%. Take `CN1CCCN(c2nccc(-c3c[nH]nc3C3CCCCC3)n2)CC1`: the “Percent Effect” value (30 µM, 30.03 µM) is given as 98.42%. As to `CN1CCCN(c2nccc(-c3cncnc3C3CCCCC3)n2)CC1`, the “Percent Effect” value (30.3 µM, […]) is given as -3.717%. For the compound `CN1CCCN(c2nccc(-c3cc(C(=O)O)ccn3)n2)CC1`, the “Percent Effect” value (30 µM, 30.03 µM) is listed as -37.76%. Turning to `NC(=O)[C@H]1CCCN(c2nccc(-c3c[nH]nc3-c3cccnc3)n2)C1`, where the note is “30.3 µM, […]”, the “Percent Effect” value was -17.38%. For the compound `NC(=O)C1CCN(c2nccc(-c3c[nH]nc3C3CCCCC3)n2)CC1`, the “Percent Effect” value (30.3 µM, […]) is reported as 100.2%. On the same count and under the same terms, to `c1cc(-c2c[nH]nc2C2CCCCC2)nc(N2CCCCCC2)n1` belongs 99.82%; to `c1cc(-c2cn3nccc3nc2C2CCCCC2)nc(N2CCCC2)n1`, 41.66%; to `Cc1nnsc1C(=O)N1CCCC(n2nnc3cc(F)ccc32)C1` (centres undefined), 2.47%.

Regarding `CC1COCCN1Cc1nc(-c2ccsc2)no1` (centres undefined), the “Percent Effect” value (30.3 µM, […]) was -0.3401% and the “Percent Effect” value (10 mM, 10 mM as filed; unlikely as a test dose) is on record as -39.38%. Regarding `CC(C)N1CCO[C@@H]2CN(S(=O)(=O)c3cccs3)CC[C@@H]2C1.O=C(O)C(F)(F)F`, the “Percent Effect” value (30.3 µM, […]) was -39.91%. `COc1ccc(OC)c(CN2CCc3nc4ccsc4c(=O)n3CC2)c1.Cl`: the “Percent Effect” value (30.3 µM, […]) is recorded as 12.93%.

`OC[C@H]1CCCN1c1nccc(-c2cncnc2C2CCCCC2)n1`: under “30.3 µM, […]”, the “Percent Effect” value is on record as -14.29%.

With `OC[C@H]1CCCN1c1nccc(-c2c[nH]nc2C2CCCCC2)n1`, the “Percent Effect” value (30.3 µM, […]) worked out at 98.96%. Same read-out and setting: to `OC[C@@H]1CCCN1c1nccc(-c2c[nH]nc2-c2ccncc2)n1` belongs 21.87%.

As for `CCc1noc(C(C)N(C)CC(=O)Nc2ccc(Br)cc2C)n1` (centres undefined), the “Percent Effect” value (30 µM, 30.03 µM) is -22.21%. Still for that read-out and setting: then `COc1ncccc1CN1C[C@@H]2COC[C@]2(COCC(=O)N(C)C)C1.O=C(O)C(F)(F)F.O=C(O)C(F)(F)F`, with -7.446%; and `CC(C)c1nccc(C2(c3ccccc3Cl)CCNCC2)n1`, with -6.514%. On to `Clc1ccccc1C1(c2ccnc(-c3ncccn3)n2)CCNCC1`, for which the “Percent Effect” value (30 µM, 30.03 µM) is given as 30.19%.

`Clc1ccccc1C1(c2ccnc(C3CCCC3)n2)CCNCC1`: for the setting “30 µM, 30.03 µM”, the “Percent Effect” value was 101.7%. In the case of `Clc1ccccc1C1(c2ccnc(CC3CC3)n2)CCNCC1`, the “Percent Effect” value (30 µM, 30.03 µM) was 25.18%. On the same count and under the same terms, then `CC(C)(C)c1nccc(C2(c3ccccc3Cl)CCNCC2)n1`, with 98.68%.

With `Clc1ccccc1C1(c2ccnc(C3CC3)n2)CCNCC1`, where the note is “30 µM, 30.03 µM”, the “Percent Effect” value is given as -58.64%. Take `CC1(C)CC(N(Cc2ccccc2)Cc2ncc[nH]2)CC(C)(C)N1.O=C(O)CC(O)(CC(=O)O)C(=O)O`: the “Percent Effect” value (30.3 µM, […]) worked out at 10.45%. Same read-out and setting: then `CCN1CCN(C)C2(CCN(Cc3ccsc3)CC2)C1=O.O=C(O)C(F)(F)F.O=C(O)C(F)(F)F`, with -66.4%.

On to `O=C(O)C(F)(F)F.O=C1COC2(CCN(Cc3ccoc3)CC2)CN1`, for which the “Percent Effect” value (30 µM, 30.03 µM) was -33.82%. With `O=C(O)C(F)(F)F.O=C(c1cnccn1)N1CCCC2(CCN(c3ncccn3)C2)C1` (centres undefined), the “Percent Effect” value (30 µM, 30.03 µM) is recorded as -0.826%. Turning to `CC(=O)N1CCN(S(=O)(=O)c2ccc(C)c(F)c2)CC1`, under “30 µM, 30.03 µM”, the “Percent Effect” value worked out at 0.5413%. For the compound `c1ccc2c(c1)CCN(c1nc(N3CCOCC3)c3nn[nH]c3n1)C2`, where the note is “30.3 µM, […]”, the “Percent Effect” value was -17%. For the compound `Cc1nc(CO[C@@H]2CN(Cc3ccsc3)[C@@H]3COC[C@@H]32)cs1.O=C(O)C(F)(F)F`, under “30 µM, 30.03 µM”, the “Percent Effect” value is reported as -15.95%. As for `CC(C)COCCC(=O)NCc1cn2cc(Br)ccc2n1`, the “Percent Effect” value (30 µM, 30.03 µM) is reported as -7.155%.

As for `CCOCCCC(=O)NCc1cn2cc(Br)ccc2n1`, the “Percent Effect” value (30 µM, 30.03 µM) is 54.92%. As to `CCOCCOC(C)C(=O)NCc1cn2cc(Br)ccc2n1` (centres undefined), the “Percent Effect” value (30 µM, 30.03 µM) worked out at 14.67%. In the case of `OC1(CNCCN2CCCc3ccccc32)CCNC1` (centres undefined), the “Percent Effect” value (30.3 µM, […]) amounted to 6.012%. Consider `OC1(CNCCCN2CCCc3ccccc32)CNCCOC1` (centres undefined), for which the “Percent Effect” value (30.3 µM, […]) is on record as 12.14%. In the case of `OC1(CNCCCN2CCc3ccccc32)CCNC1` (centres undefined), the “Percent Effect” value (30.3 µM, […]) was determined as 99.09%. On the same count and under the same terms, to `Cl.O=C(CCn1c(C(F)(F)F)cc2cccnc21)N1CCOCC1` belongs -52.3%; to `CN(CCOc1cccc(F)c1)Cc1nc2c(cnn2C)c(=O)[nH]1`, -16.26%. In the case of `Cc1[nH]/c(=N\C(=O)c2csc(NCC(C)C)n2)sc1C`, the “Percent Effect” value (30 µM, 30.03 µM) is reported as 99.84%. For `Cc1cs/c(=N/C(=O)c2csc(NCC(C)C)n2)[nH]1`, the “Percent Effect” value (30 µM, 30.03 µM) was found to be 86.34%. Take `Cc1cc(O)c(OCC(=O)/N=c2\[nH]c(C)c(C)s2)cn1`: the “Percent Effect” value (30 µM, 30.03 µM) is recorded as -31.23%. For `Cc1cnc(NC(=O)c2csc(NCC(C)C)n2)s1`, the “Percent Effect” value (30 µM, 30.03 µM) was 4.824%.

Source of the values: ChEMBL document CHEMBL3988442, “University of Dundee, Small-Polar-MMV Screening Library” (2021).
